Laboratory results published in PubChem BioAssay (EPA / NIEHS).
Inconclusive results are not listed. The source holds several records for some structures; these can differ, active in one and inactive in another. Active and inactive are the calls of the source. How the source made its calls: active means hit-call score of the fitted dose curve at least 0.9, where 1 is the maximum; inconclusive means response in the unintended direction; inactive means score below 0.9.

What was measured:
[1] = molecular target: bovine Gamma-Aminobutyric Acid Type A Receptor Agonist (GABAR Agonist), GABRA1 (gene 780973) (UniProt P08219); assay: NVS_LGIC_bGABAR_Agonist: NovaScreen (NVS) Ligand-Gated Ion Channel Assay for bovine Gamma-Aminobutyric Acid Type A Receptor Agonist (GABAR Agonist) (AID 2283338)
Procedure, shortened: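 Radioligand binding to bovine cerebellar membranes in agonist format, read by filter-based scintillation counting after 1 h. Primary screen in duplicate at 25 uM, with actives followed in concentration series. Gain of signal versus DMSO.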

[2] = molecular target: Estrogen receptor (Homo sapiens) (UniProt P03372); assay: NVS_NR_hER: NovaScreen (NVS) Nuclear Receptor Binding Assay for human Estrogen Receptor (ER) (AID 2283348)
Procedure, shortened: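 Radiodetection of ligand displacement in a lysate-based, cell-free format using MCF7 extracts, read at 18 hours. Duplicate 25 uM primary testing, then concentration series for actives.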

[3] = molecular target: Estrogen receptor (Homo sapiens) (UniProt P03372); assay: OT_ER_ERaERa_1440: Odyssey Thera (OT) 24-hour HEK293T Protein-Complementation Assay for Estrogen Receptor-alpha/-alpha Homodimer (AID 2283349);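 further: hits raise fluorescence above DMSO for agonists and antagonists alike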
Procedure, shortened: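 Stably transfected HEK293T; ERα LBD homodimer PCA. 24 h dosing, fluorescence intensity read, gain-of-signal vs DMSO.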

[4] = molecular target: Estrogen receptor (Homo sapiens) (UniProt P03372); assay: OT_ER_ERaERa_0480: Odyssey Thera (OT) 8-hour HEK293T Protein-Complementation Assay for Estrogen Receptor-alpha/-alpha Homodimer (AID 2283351);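 further: rise in fluorescence from reassembled reporter fragments on ERα LBD homodimer in nucleus or whole cell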
Procedure, shortened: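 Cells were treated for 8 hours, then imaged on a laser scanning plate cytometer. Complementation of reporter fragments fused to the human ERα ligand-binding domain (residues 310-547) in HEK293T gave fluorescence, and gain of signal over vehicle was fitted.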

[5] = molecular target: T1, Estrogen receptor (Homo sapiens) + Estrogen receptor beta (Homo sapiens) (UniProt P03372+Q92731); assay: OT_ER_ERaERb_0480: Odyssey Thera (OT) 8-hour HEK293T Protein-Complementation Assay for Estrogen Receptor-alpha/-beta Heterodimer (AID 2283352)
Procedure, shortened: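 HEK293T protein-fragment complementation assay of ER-alpha/ER-beta LBD heterodimerisation, read 8 h after dosing. Mean nuclear/cytoplasmic fluorescence intensity measured by laser scanning cytometry; gain of signal fitted relative to DMSO.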

[6] = molecular target: T1, Estrogen receptor (Homo sapiens) + Estrogen receptor beta (Homo sapiens); assay: OT_ER_ERaERb_1440: Odyssey Thera (OT) 24-hour HEK293T Protein-Complementation Assay for Estrogen Receptor-alpha/-beta Homodimer (AID 2283356);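 further: heteromer of ER alpha and ER beta binding domains; hits raise reporter fluorescence and both agonists and antagonists give an increase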
Procedure, shortened: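 HEK293T stably expressing a PCA of ER alpha LBD (aa 310-547) and ER beta LBD (aa 263-489). After 24 h compound exposure, mean fluorescence intensity in nucleus (agonists) or nucleus and cytoplasm (antagonists) measured by laser scanning cytometry versus vehicle.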

[7] = molecular target: Estrogen receptor beta (Homo sapiens) (UniProt Q92731); assay: OT_ER_ERbERb_0480: Odyssey Thera (OT) 8-hour HEK293T Protein-Complementation Assay for Estrogen Receptor-beta/-beta Homodimer (AID 2283357);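 further: active means signal gain over DMSO baseline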
Procedure, shortened: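 Fluorescence gain from complemented reporter fragments on ER-beta LBD homodimer in HEK293T was quantified against DMSO controls after 8 h treatment, fixation in 4% formaldehyde and Draq5 staining.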

[8] = molecular target: human Peroxisome Proliferator-activated Receptor alpha (PPARa), PPARA (gene 5465) (UniProt Q07869); assay: NVS_NR_hPPARa: NovaScreen (NVS) Nuclear Receptor Binding Assay for human Peroxisome Proliferator-activated Receptor alpha (PPARa) (AID 2283359);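 further: activity means loss of TR-FRET signal versus DMSO baseline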
Procedure, shortened: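 One-hour incubation, cell-free extracted protein, TR-FRET binding readout; signal loss vs DMSO scored. Screen: 25 uM duplicates, confirmatory dose series for actives.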

[9] = molecular target: PGR (gene 5241) (UniProt P06401); assay: NVS_NR_hPR: NovaScreen (NVS) Nuclear Receptor Binding Assay for human Progestron Receptor (PR) (AID 2283360)
Procedure, shortened: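 T47D-derived receptor preparation, cell-free, with tritiated or iodinated radioligand displacement measured by scintillation 18 h post-dosing. Single 25 uM duplicate screen, then concentration series; signal loss relative to DMSO.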

[10] = tested on: NCBI gene 100848466; assay: NVS_NR_bPR: NovaScreen (NVS) Nuclear Receptor Binding Assay for bovine Progextron Receptor (PR) (AID 2283343)
Procedure, shortened: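 Steps: bovine uterine membranes were dosed with chemical alongside radioligand, incubated 18 hours, then radiodetected by scintillation counting. Initial testing used 25 uM in duplicate; confirmed actives were rerun as concentration series.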

[11] = molecular target: bovine Estrogen Receptor (ER), ESR1 (gene 407238) (UniProt P49884); assay: NVS_NR_bER: NovaScreen (NVS) Nuclear Receptor Binding Assay for bovine Estrogen Receptor (ER) (AID 2283345);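 further: actives lower the bound radioligand count which means they displace the ER ligand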
Procedure, shortened: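 Displacement of a radioligand from estrogen receptor in bovine uterine membrane preparations; scintillation signal taken at 18 hours, DMSO as baseline. Single-concentration duplicates (25 uM) preceded concentration-response follow-up of actives.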

[12] = molecular target: chimpanzee Androgen Receptor (AR), AR (gene 747460) (UniProt O97775); assay: NVS_NR_cAR: NovaScreen (NVS) Nuclear Receptor Binding Assay for chimpanzee Androgen Receptor (AR) (AID 2283346);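 further: radioligand displacement from AR measured by scintillation counting in a cell-free assay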
Procedure, shortened: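 Cell-free radioligand displacement using receptor protein extracted from Sf9/Sf21 cells; bound radioligand measured by scintillation counting 72 hours after chemical dosing. Loss of signal versus DMSO baseline indicates binding; primary screen single-concentration in duplicate at 25 uM, actives followed in concentration series.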

[13] = molecular target: Bile acid receptor (Homo sapiens) (UniProt Q96RI1); assay: NVS_NR_hFXR_Antagonist: NovaScreen (NVS) Nuclear Receptor Binding Assay for human Farnesoid X Receptor Antagonism (FXR) (AID 2283350)
Procedure, shortened: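 Antagonist-format time-resolved FRET binding assay with extracted human receptor protein, read 1 hour after compound addition. Compounds first screened at 25 uM in duplicate, then actives tested in concentration series, with loss of signal relative to DMSO.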

[14] = molecular target: Androgen Receptor/SRC-1 Co-activator, AR (gene 367) (UniProt P10275); assay: OT_AR_ARSRC1_0960: Odyssey Thera (OT) 16-hour HEK293T Protein-Complementation Assay for Androgen Receptor/SRC-1 Co-activator (AID 2283353);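 further: actives raise the signal above DMSO so potency reflects increased AR and SRC-1 complex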
Procedure, shortened: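 Stable HEK293T line carries AR and SRC-1 each linked to a Venus fragment; chemicals are applied for 16 h, cells imaged at two wavelengths, and the 488 nm nucleus/cytoplasm ratio is taken as the signal, rising relative to DMSO.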

[15] = molecular target: Androgen Receptor/SRC-1 Co-activator, AR (gene 367) (UniProt P10275); assay: OT_AR_ARSRC1_0480: Odyssey Thera (OT) 8-hour HEK293T Protein-Complementation Assay for Androgen Receptor/SRC-1 Co-activator (AID 2283354);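 further: hits raise the complementation signal above DMSO so AC50 marks enhancers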
Procedure, shortened: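 After 8 h dosing, stably expressing HEK293T cells with split-Venus AR/SRC-1 fusions were imaged (488, 635nm). The 488nm N/C ratio per image gave the endpoint, analysed in the positive direction against DMSO.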

[16] = tested on: guinea pig Histamine Receptor (H2), gene 100729734; assay: NVS_GPCR_gH2: NovaScreen (NVS) G Protein-Coupled Receptor Assay for guinea pig Histamine Receptor (H2) (AID 2283342)
Procedure, shortened: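 Guinea pig striatal membrane preparation with specific radioligand; bound counts measured by filtration and scintillation 1 h post-dosing, DMSO as baseline. Chemicals passing a 25 uM duplicate screen were titrated to a 50 uM maximum.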

[17] = molecular target: human Constitutive Androstane Receptor (CAR), NR1I3 (gene 9970) (UniProt Q14994); assay: NVS_NR_hCAR_Antagonist: NovaScreen (NVS) Nuclear Receptor Binding Assay for human Constitutive Androstane Receptor Antagonism (CAR) (AID 2283344)
Procedure, shortened: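 Single 25 uM duplicate primary screen, with concentration-series follow-up on actives. Cell-free binding format run in antagonist mode, TR-FRET signal taken 1 h post-dose; activity is signal loss relative to DMSO.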

[18] = molecular target: Retinoic acid receptor alpha (Homo sapiens) (UniProt P10276); assay: NVS_NR_hRAR_Antagonist: NovaScreen (NVS) Nuclear Receptor Binding Assay for human Retinoic Acid Alpha Receptor Antagonism (RAR) (AID 2283358)
Procedure, shortened: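 Chemicals were first tested in duplicate at 25 uM, then actives in concentration series, in a cell-free TR-FRET antagonist binding format. Measurements were taken 2 hours after dosing and loss of signal was evaluated against DMSO controls.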

Measured: AC50

Chain of human Peroxisome Proliferator-activated Receptor alpha (PPARa), PPARA (gene 5465) (Q07869 whole entry, looked up): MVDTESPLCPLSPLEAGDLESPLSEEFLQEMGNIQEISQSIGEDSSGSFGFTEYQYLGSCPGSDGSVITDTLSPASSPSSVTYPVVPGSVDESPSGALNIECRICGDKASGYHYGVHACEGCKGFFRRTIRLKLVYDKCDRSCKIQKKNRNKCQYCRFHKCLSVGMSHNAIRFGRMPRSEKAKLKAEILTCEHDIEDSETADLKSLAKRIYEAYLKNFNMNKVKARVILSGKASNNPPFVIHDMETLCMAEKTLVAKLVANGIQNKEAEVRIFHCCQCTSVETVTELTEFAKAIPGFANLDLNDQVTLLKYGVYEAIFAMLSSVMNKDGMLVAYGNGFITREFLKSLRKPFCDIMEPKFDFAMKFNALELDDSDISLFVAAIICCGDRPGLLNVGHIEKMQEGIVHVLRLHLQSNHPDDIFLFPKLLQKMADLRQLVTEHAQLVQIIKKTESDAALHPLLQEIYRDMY
T1 sequence (P03372 whole entry, looked up, the tested form may be a part): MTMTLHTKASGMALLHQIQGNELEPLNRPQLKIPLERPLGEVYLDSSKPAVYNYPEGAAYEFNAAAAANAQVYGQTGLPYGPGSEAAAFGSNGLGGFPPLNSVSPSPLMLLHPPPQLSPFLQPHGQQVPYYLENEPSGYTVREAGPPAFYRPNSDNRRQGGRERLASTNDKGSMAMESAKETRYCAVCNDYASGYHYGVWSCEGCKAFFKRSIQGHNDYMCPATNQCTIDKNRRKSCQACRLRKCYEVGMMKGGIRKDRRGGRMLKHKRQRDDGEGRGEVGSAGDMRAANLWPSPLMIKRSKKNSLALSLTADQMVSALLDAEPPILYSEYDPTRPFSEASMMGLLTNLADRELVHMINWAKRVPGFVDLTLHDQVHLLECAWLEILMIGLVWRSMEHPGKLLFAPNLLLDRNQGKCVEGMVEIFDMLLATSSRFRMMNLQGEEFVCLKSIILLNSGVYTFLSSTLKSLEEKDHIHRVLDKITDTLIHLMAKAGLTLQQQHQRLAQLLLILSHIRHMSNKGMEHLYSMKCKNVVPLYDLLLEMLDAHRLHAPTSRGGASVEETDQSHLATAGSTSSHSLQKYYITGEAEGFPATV
T1 sequence (Q92731 whole entry, looked up, the tested form may be a part): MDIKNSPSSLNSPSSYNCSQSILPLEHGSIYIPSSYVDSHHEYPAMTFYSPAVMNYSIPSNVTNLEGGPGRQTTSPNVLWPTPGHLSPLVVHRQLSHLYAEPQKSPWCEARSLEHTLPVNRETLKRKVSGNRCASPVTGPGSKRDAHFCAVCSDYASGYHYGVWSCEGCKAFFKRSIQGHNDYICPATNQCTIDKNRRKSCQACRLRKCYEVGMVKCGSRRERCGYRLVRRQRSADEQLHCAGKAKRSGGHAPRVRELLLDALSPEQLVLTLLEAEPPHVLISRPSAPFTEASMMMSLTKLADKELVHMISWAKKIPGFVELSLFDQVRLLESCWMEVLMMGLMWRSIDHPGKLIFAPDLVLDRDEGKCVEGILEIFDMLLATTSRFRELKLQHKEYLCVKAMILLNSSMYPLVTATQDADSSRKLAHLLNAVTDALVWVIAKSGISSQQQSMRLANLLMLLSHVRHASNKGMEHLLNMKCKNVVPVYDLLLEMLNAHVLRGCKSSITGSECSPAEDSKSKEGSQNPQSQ
Chain of Estrogen receptor (Homo sapiens) (P03372 whole entry, looked up, the tested form may be a part): as the sequence (P03372 whole entry, looked up, the tested form may be a part) above
Chain of bovine Gamma-Aminobutyric Acid Type A Receptor Agonist (GABAR Agonist), GABRA1 (gene 780973) (P08219 whole entry, looked up): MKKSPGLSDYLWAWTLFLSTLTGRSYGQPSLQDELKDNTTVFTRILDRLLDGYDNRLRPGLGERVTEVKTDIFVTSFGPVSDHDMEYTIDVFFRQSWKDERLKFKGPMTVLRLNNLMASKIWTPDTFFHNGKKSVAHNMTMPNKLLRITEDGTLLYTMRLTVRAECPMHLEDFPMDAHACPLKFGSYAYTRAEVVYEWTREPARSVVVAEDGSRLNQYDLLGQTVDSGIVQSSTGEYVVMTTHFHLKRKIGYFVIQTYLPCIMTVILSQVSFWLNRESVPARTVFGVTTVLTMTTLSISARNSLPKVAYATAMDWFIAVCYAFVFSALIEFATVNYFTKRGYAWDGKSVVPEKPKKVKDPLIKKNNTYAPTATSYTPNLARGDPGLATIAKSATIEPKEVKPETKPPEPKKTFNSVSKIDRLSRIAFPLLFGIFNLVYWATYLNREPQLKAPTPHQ
Chain of Androgen Receptor/SRC-1 Co-activator, AR (gene 367) (P10275 whole entry, looked up, the tested form may be a part): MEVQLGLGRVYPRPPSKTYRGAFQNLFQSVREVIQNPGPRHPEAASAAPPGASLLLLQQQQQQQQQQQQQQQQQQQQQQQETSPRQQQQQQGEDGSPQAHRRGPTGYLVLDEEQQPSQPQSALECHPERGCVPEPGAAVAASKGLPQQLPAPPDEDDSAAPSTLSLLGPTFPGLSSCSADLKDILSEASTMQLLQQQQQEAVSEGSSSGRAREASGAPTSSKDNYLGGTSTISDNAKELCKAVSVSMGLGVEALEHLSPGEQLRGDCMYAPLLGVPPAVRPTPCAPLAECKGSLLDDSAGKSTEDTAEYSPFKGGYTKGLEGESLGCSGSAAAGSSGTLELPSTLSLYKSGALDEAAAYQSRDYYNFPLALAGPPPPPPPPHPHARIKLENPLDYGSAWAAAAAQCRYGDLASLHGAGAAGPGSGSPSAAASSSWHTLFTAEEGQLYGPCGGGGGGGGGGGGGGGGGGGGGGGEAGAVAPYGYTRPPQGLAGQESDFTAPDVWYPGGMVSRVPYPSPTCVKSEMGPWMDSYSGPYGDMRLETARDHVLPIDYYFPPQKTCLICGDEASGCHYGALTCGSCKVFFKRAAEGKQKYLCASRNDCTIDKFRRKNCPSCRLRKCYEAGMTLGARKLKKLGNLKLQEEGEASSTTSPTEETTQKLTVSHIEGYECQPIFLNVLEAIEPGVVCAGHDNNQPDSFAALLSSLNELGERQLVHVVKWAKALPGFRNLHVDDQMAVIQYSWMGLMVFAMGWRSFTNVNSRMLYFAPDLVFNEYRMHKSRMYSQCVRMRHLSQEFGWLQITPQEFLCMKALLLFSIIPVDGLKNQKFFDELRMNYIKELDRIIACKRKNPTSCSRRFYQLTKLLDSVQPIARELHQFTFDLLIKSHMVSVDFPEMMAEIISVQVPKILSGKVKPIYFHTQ
Chain of PGR (gene 5241) (P06401 whole entry, looked up): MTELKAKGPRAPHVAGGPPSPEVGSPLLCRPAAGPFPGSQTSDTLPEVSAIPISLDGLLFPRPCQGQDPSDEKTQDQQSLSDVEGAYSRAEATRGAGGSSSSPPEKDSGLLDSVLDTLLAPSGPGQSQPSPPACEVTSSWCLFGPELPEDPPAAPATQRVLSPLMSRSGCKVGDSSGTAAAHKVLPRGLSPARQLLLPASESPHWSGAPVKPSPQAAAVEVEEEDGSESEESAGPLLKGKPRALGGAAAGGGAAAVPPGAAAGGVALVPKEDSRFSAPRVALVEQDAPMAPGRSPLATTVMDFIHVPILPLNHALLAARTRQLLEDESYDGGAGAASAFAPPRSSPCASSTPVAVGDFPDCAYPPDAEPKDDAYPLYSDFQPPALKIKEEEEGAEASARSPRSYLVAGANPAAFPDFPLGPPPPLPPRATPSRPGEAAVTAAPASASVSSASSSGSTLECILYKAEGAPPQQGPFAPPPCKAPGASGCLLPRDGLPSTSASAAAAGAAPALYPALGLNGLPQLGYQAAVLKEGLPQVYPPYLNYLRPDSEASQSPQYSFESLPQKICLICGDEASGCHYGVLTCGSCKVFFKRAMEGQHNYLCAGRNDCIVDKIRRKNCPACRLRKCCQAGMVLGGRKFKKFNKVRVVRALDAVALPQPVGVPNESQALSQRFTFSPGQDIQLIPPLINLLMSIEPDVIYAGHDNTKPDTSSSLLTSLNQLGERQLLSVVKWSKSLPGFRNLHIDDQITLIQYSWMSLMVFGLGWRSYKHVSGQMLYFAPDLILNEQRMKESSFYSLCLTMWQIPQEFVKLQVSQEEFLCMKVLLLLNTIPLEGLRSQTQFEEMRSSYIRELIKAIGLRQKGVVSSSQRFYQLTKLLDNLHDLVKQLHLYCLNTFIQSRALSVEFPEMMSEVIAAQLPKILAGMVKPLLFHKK
Chain of Estrogen receptor beta (Homo sapiens) (Q92731 whole entry, looked up, the tested form may be a part): as the sequence (Q92731 whole entry, looked up, the tested form may be a part) above

CCc1ccc(O)c(C(C)(C)C)c1
active: [7] 11.9 µM
inactive: [1] | [2] | [3] | [4] | [5] | [6] | [8] | [9]

C=CCc1cc(S(=O)(=O)c2ccc(O)c(CC=C)c2)ccc1O
inactive: [10] | [2] | [3] | [4] | [5] | [6] | [7]
active: [11] 19.1 µM | [12] 33.1 µM | [2] 12.5 µM | [13] 18.2 µM | [14] 69.1 µM | [15] 82.7 µM | [8] 25 µM

O=C1CN(N=Cc2ccc([N+](=O)[O-])o2)C(=O)N1
inactive: [1] | [3] | [4] | [7]

CCn1nc(C)c2c1C(=O)NCC(c1ccc(O)cc1)=N2
inactive: [16] | [3] | [4] | [5] | [6] | [7]

CCN(CC)C(=S)SSC(=S)N(CC)CC
inactive: [2] | [3] | [4] | [5] | [7]
active: [14] 59.6 µM | [15] 23.9 µM | [6] 12 µM

Cc1nc(-c2ccccn2)ncc1C(=O)Nn1cc(C)c2cc(F)ccc21
inactive: [17] | [3] | [4] | [5] | [14] | [15] | [6] | [7] | [18]

O=C(O)c1ccc2c(c1)nc(C(=O)NC1CCN(C3CC3)CC1)n2Cc1cc(-c2ccc(Cl)s2)on1
inactive: [17] | [3] | [4] | [5] | [6] | [7] | [8]

NC(=O)N1c2ccccc2C=Cc2ccccc21
inactive: [1] | [11] | [3] | [4] | [5] | [6] | [7] | [18] | [9]

CCCc1ccccc1
inactive: [3] | [4] | [5] | [7] | [9]

O=S(=O)(O)c1ccc(N=Nc2c(O)ccc3cc(S(=O)(=O)O)ccc23)cc1
inactive: [3] | [4] | [9]

OCc1ccccc1
inactive: [3] | [4] | [5] | [14] | [6] | [7] | [9]

CCCOc1ccc(S(=O)(=O)N2CCN(CC)CC2)cc1-c1nc2c(CC)n(Cc3ccccn3)nc2c(=O)[nH]1
inactive: [3] | [4] | [5] | [6] | [7] | [9]

Cc1ccc(S(=O)(=O)NC(=O)NN2CCCCCC2)cc1
inactive: [3] | [4] | [5] | [6] | [7]

OCCOCCOCCO
inactive: [3] | [4] | [5] | [14] | [15] | [6] | [7]

CCOc1ccc2[nH]cc(C(=O)NCc3ccccc3)c(=O)c2n1
inactive: [3] | [4] | [5] | [6] | [7]

OC[C@H]1O[C@@](CO)(O[C@H]2O[C@H](CO)[C@@H](O)[C@H](O)[C@H]2O)[C@@H](O)[C@@H]1O
inactive: [3] | [4] | [6] | [7] | [9]

NC(=O)NN=Cc1ccc([N+](=O)[O-])o1
inactive: [3] | [4] | [5] | [6]

NC(=O)N(O)[C@@H]1COc2cc(OCc3ccccc3)ccc21
inactive: [3] | [4] | [5] | [6] | [7]

O=C(NO)C1(NS(=O)(=O)c2ccc(Oc3ccc(F)cc3)cc2)CCOCC1
inactive: [3] | [4] | [6] | [7]
active: [9] 6.3 µM

CC(C)CCCCCCOC(=O)C1CCCCC1C(=O)OCCCCCCC(C)C (centres undefined)
inactive: [3] | [4] | [5] | [6]

CNC(C)=O
inactive: [3] | [4] | [5] | [6] | [7]

C=CN1CCCC1=O
inactive: [3] | [4]

CC(C)CC(C)O (centres undefined)
inactive: [3] | [4] | [5] | [6] | [7]

O=C(O)[C@H](O)[C@@H](O)C(=O)O
inactive: [3] | [4] | [5] | [6] | [7] | [9]

OC(CCl)CCl
active: [8] 40.2 µM
inactive: [3] | [4] | [5] | [6]

c1ccc2cc3ccccc3cc2c1
inactive: [3] | [4] | [5] | [6] | [7]

CCCCOC(=O)c1ccccc1
inactive: [3] | [4] | [14] | [15]

CCCCN1C(=O)[C@@H]([C@H](O)C2CCCCC2)NC(=O)C12CCN(Cc1ccc(Oc3ccc(C(=O)O)cc3)cc1)CC2
inactive: [3] | [4] | [5] | [6] | [8]

CC[C@H](C)C(=O)O[C@H]1C[C@H](O)C=C2C=C[C@H](C)[C@H](CC[C@@H](O)C[C@@H](O)CC(=O)O)[C@H]21
inactive: [3] | [4] | [5] | [6] | [7]
